Data: PubChem BioAssay (Tox21)
Results filed as inconclusive are left out. Calls of active or inactive are those of the source. Unless noted, calls come from the whole dose curve; as a rule, active = well fitted curve in the direction sought with a large enough effect in the repeat runs; inconclusive = weak or mixed curves; inactive = no such curve, though single readings can be large; an effect the other way counts as inactive or inconclusive.

Legend:
[1] = qHTS assay to identify small molecule antagonists of the thyroid receptor (TR) signaling pathway - cell viability counter screen (AID 743064); note: nearly all actives have a fitted effect of over 50% in size
Method in brief: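 Compounds were tested on GH3.TRE-Luc cells in the presence of T3 at 1 nM final. Following 23.5 h at 37 °C, cell viability was quantified by CellTiter-Fluor.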

[2] = qHTS assay to identify small molecule antagonists of the thyroid receptor (TR) signaling pathway (AID 743065); note: series mostly up to about 70 µM; nearly all actives have a fitted effect of over 55% in size
Method in brief: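 GH3.TRE-Luc rat pituitary cells (two TREs driving luciferase) were dosed with compound, then stimulated with 1 nM T3 (final) for 23.5 h at 37 C. ONE-Glo luminescence was the read-out, with CellTiter-Fluor fluorescence as the cytotoxicity counter-screen.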

[3] = tested on: thyroid hormone receptor (rat, GH3 cells); test: qHTS assay to identify small molecule agonists of the thyroid receptor (TR) signaling pathway (AID 743066; calls by dose curve)
[4] = target: Estrogen receptor (Homo sapiens) (UniProt P03372); test: qHTS assay to identify small molecule antagonists of the estrogen receptor alpha (ER-alpha) signaling pathway (AID 743069; active = well fitted curve in the direction sought with a large enough effect in the signal ratio in the repeat runs, not every such curve was filed as active; the % refers to the signal ratio)
Estrogen receptor (Homo sapiens), sequence (P03372 whole entry, looked up): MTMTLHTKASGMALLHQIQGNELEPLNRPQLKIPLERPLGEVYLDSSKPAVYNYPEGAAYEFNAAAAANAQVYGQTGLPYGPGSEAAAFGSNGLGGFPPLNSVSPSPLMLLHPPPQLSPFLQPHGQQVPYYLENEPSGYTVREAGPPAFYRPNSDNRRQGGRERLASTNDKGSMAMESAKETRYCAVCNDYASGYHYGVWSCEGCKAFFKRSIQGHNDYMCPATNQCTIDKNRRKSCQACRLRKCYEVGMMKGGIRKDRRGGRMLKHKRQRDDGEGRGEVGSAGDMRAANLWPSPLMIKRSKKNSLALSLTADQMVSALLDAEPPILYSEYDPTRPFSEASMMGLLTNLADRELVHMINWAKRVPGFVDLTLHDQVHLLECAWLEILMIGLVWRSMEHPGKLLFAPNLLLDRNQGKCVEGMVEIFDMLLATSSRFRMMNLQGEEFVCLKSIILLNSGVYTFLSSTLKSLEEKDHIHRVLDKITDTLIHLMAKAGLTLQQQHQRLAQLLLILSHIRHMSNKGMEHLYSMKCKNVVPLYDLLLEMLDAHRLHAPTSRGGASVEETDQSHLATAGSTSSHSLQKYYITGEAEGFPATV
Method in brief: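 Beta-lactamase FRET fluorescence is read after 2 hr at room temperature with LiveBLAzer B/G substrate. Before that, ER-alpha-bla HEK293 cells sit 4 hr after plating, then receive compound plus 17beta-estradiol and incubate 18 hr at 37C.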

[5] = qHTS assay to identify small molecule antagonists of the estrogen receptor alpha (ER-alpha) signaling pathway - cell viability counter screen (AID 743074; calls by dose curve;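 note: HEK293 cells carrying ER-alpha-UAS-bla reporter stimulated with 17beta-estradiol; nearly all actives have a fitted effect of over 45% in size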)
[6] = target: Estrogen receptor (Homo sapiens) (UniProt P03372); test: qHTS assay to identify small molecule agonists of the estrogen receptor alpha (ER-alpha) signaling pathway (AID 743075; calls by dose curve;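 note: HEK293 GripTite cells with ER-alpha and UAS-driven beta-lactamase reporter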)
[7] = target: Estrogen receptor (Homo sapiens) (UniProt P03372); test: qHTS assay to identify small molecule agonists of the estrogen receptor alpha (ER-alpha) signaling pathway using the BG1 cell line (AID 743079); note: nearly all actives have a fitted effect of over 20% in size
[8] = qHTS assay to identify small molecule antagonists of the estrogen receptor alpha (ER-alpha) signaling pathway using the BG1 cell line (AID 743080; calls by dose curve;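 note: BG1 cells stimulated with 17beta-estradiol alongside compound; series mostly up to about 70 µM; nearly all actives have a fitted effect of over 25% in size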)
Method in brief: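 Quantitative HTS on the Tox21 10K library: BG1 cells with endogenous ER-alpha and ERE-luciferase reporter, 17beta-estradiol stimulation, 21.5 h compound exposure, luminescence endpoint with parallel fluorescence cytotoxicity counter-read.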

[9] = qHTS assay to identify small molecule antagonists of the estrogen receptor alpha (ER-alpha) signaling pathway using the BG1 cell line - cell viability counter screen (AID 743081);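 note: compound given together with 17beta-estradiol as the ER stimulus; series mostly up to about 70 µM; nearly all actives have a fitted effect of over 45% in size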
Aromatase (Homo sapiens) = Aromatase (Homo sapiens) (UniProt P11511); test: qHTS assay to identify aromatase inhibitors (AID 743083); note: series mostly up to about 70 µM; nearly all actives have a fitted effect of over 55% in size
Aromatase (Homo sapiens), sequence (P11511 whole entry, looked up): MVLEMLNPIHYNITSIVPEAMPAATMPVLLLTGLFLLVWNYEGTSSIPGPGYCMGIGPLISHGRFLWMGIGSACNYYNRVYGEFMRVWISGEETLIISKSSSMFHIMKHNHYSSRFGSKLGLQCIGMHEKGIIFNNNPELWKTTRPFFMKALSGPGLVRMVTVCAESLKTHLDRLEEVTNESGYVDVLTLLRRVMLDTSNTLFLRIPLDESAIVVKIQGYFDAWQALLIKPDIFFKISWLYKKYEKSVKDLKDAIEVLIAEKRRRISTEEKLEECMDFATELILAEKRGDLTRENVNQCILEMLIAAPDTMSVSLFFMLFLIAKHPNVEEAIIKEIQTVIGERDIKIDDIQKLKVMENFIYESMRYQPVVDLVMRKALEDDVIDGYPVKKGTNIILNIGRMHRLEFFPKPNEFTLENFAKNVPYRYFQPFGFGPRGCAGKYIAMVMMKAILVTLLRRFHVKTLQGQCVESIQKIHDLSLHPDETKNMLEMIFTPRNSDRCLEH

[10] = qHTS assay to identify aromatase inhibitors - cell viability counter screen (AID 743084);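 note: cells stimulated with testosterone during compound exposure; nearly all actives have a fitted effect of over 55% in size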
[11] = target: Aryl hydrocarbon receptor (Homo sapiens) (UniProt P35869); test: qHTS assay to identify small molecule that activate the aryl hydrocarbon receptor (AhR) signaling pathway (AID 743085);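 note: HG2L7.5c1 human HepG2 liver cells with stably integrated DRE-driven firefly reporter; series mostly up to about 70 µM; nearly all actives have a fitted effect of over 15% in size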
Aryl hydrocarbon receptor (Homo sapiens), sequence (P35869 whole entry, looked up): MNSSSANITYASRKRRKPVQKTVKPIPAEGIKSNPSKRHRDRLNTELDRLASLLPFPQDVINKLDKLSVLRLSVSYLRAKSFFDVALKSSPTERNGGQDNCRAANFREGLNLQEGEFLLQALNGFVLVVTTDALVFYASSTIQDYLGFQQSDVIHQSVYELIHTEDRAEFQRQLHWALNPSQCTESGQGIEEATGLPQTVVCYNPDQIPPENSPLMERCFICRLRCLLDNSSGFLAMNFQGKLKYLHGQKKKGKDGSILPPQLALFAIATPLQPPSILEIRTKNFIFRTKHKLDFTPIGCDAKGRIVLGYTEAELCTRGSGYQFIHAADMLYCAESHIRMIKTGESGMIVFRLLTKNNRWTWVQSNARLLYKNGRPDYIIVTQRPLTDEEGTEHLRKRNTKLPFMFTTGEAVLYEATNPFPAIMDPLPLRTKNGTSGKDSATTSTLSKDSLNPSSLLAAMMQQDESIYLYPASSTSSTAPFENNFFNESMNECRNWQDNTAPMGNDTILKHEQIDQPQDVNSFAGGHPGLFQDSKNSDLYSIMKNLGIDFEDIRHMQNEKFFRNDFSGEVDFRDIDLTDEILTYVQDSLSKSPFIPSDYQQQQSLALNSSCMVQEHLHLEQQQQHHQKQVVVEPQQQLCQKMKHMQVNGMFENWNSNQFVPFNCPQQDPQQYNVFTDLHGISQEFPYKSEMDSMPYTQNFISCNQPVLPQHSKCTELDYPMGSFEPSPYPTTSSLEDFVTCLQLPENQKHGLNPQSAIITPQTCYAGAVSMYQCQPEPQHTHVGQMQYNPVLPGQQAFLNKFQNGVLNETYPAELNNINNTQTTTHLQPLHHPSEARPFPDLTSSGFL
Method in brief: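 24 h compound exposure, 37C, HepG2-derived HG2L7.5c1 cells with DRE-responsive luciferase. Readouts: fluorescence viability, then luminescence at room temperature after 30 min.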

[12] = qHTS assay to identify small molecule that activate the aryl hydrocarbon receptor (AhR) signaling pathway - cell viability counter screen (AID 743086);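 note: HepG2 liver cells carrying the AhR DRE luciferase reporter; series mostly up to about 70 µM; nearly all actives have a fitted effect of over 45% in size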
Method in brief: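 HepG2-AhR-luc (HG2L7.5c1) cells, 4000/well, treated 24 h at 37 C with compound; viability measured as CellTiter-Fluor fluorescence after 30 min in the same wells as the luciferase read.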

[13] = qHTS assay for small molecule agonists of the antioxidant response element (ARE) signaling pathway - cell viability counter screen (AID 743203; calls by dose curve; note: nearly all actives have a fitted effect of over 55% in size)
Method in brief: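 Viability counter screen: stably transfected ARE-bla HepG2 line, 16 hrs compound exposure at 37C/5% CO2, ATP-based CellTiter-Glo luminescence measured in the reporter wells.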

[14] = qHTS assay for small molecule activators of the heat shock response signaling pathway (AID 743210; active = well fitted activation curve with a large enough effect in the signal ratio in the repeat runs, with a control signal flat, not every such curve was filed as active; the % refers to the signal ratio;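 note: HeLa cells with beta-lactamase reporter driven by heat shock elements; series mostly up to about 63 µM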)
Method in brief: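 Beta-lactamase reporter read-out: FRET substrate fluorescence after 2.5 h at RT, following 5 h compound treatment at 37 C of HeLa cells carrying HSE-driven bla reporter; quantitative HTS format.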

[15] = target: Peroxisome proliferator-activated receptor gamma (Homo sapiens) (UniProt P37231); test: qHTS assay to identify small molecule agonists of the peroxisome proliferator-activated receptor gamma (PPARg) signaling pathway (AID 743094; active = well fitted activation curve with a large enough effect in the signal ratio in the repeat runs, not every such curve was filed as active; the % refers to the signal ratio)
Peroxisome proliferator-activated receptor gamma (Homo sapiens), sequence (P37231 whole entry, looked up): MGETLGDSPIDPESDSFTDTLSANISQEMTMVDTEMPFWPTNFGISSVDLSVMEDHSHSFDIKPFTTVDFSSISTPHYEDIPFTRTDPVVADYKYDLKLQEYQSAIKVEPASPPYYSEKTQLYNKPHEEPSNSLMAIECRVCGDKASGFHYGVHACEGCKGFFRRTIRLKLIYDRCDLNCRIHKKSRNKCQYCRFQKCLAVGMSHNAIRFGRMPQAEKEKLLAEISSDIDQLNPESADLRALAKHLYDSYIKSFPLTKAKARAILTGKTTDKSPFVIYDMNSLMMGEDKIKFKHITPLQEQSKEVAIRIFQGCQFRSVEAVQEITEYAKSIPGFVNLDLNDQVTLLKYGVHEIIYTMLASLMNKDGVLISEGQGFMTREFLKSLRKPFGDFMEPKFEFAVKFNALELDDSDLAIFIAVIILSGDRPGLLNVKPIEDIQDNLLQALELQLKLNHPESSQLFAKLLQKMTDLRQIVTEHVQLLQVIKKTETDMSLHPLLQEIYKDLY
Method in brief: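 Reporter activation was scored by fluorescence of cleaved LiveBLAzer B/G substrate (1 h, room temperature) in PPARg-bla HEK293H cells previously treated 17 h at 37C with DMSO-dissolved compounds.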

[16] = qHTS assay for small molecule agonists of the antioxidant response element (ARE) signaling pathway (AID 743202; active = well fitted activation curve with a large enough effect in the signal ratio in the repeat runs, not every such curve was filed as active; the % refers to the signal ratio)
Method in brief: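 HepG2 ARE-bla reporter line, 2,000 cells/well; 5 h preincubation 37 C/5% CO2; compound (DMSO) 16 h 37 C; B/G FRET substrate 2 h RT; fluorescence intensity.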

[17] = qHTS assay for small molecule activators of the heat shock response signaling pathway - cell viability counter screen (AID 743209); note: nearly all actives have a fitted effect of over 50% in size
Method in brief: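 Viability of HSE-bla HeLa cells is measured with CellTiter-Glo in the wells already used for the reporter read. Compound exposure lasts 5 h at 37 C, and luminescence is read after 30 min at room temperature.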

[18] = target: Peroxisome proliferator-activated receptor gamma (Homo sapiens) (UniProt P37231); test: qHTS assay to identify small molecule antagonists of the peroxisome proliferator-activated receptor gamma (PPARg) signaling pathway (AID 743191; calls by dose curve; note: series mostly up to about 63 µM; nearly all actives have a fitted effect of over 30% in size)
Method in brief: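 GeneBLAzer PPARg UAS-bla HEK293H cells, 5 h post-plating, exposed to compounds 17 h at 37C. LiveBLAzer B/G FRET substrate added for 1 h at room temperature; beta-lactamase reporter read by fluorescence intensity.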

[19] = qHTS assay to identify small molecule antagonists of the peroxisome proliferator-activated receptor gamma (PPARg) signaling pathway - cell viability counter screen (AID 743194); note: nearly all actives have a fitted effect of over 55% in size
Method in brief: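 Cytotoxicity counter screen in PPARg-bla HEK293H cells, same wells as reporter assay. Compounds plus 50 nM rosiglitazone (final) for 17 h at 37 C, then viability read by CellTiter-Glo luminescence.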
% is set by controls: 0 for no effect and ±100 for the full control effect.

CC(C(=O)O)c1ccc2c(c1)[nH]c1ccc(Cl)cc12 (configuration not stated)
inactive: Potency [1] | Potency [2] | outcome [3] | Potency [4] | Potency [5] | Potency [6] | Potency [7] | Potency [8] | Potency [9] | Potency (Aromatase (Homo sapiens)) | Potency [10] | Potency [11] | Potency [12] | Potency [13] | Potency [14]

CC(CO)Oc1ccccc1 (configuration not stated)
inactive: Potency [1] | Potency [2] | outcome [3] | Potency [4] | Potency [5] | Potency [6] | Potency [7] | Potency [8] | Potency [9] | Potency (Aromatase (Homo sapiens)) | Potency [11] | Potency [12] | Potency [15] | Potency [16] | Potency [17] | Potency [14]

CC(=O)OCC=C(C)C
inactive: Potency [1] | Potency [2] | outcome [3] | Potency [4] | Potency [5] | Potency [6] | Potency [7] | Potency [8] | Potency [9] | Potency (Aromatase (Homo sapiens)) | Potency [10] | Potency [11] | Potency [12] | Potency [15] | Potency [17] | Potency [14]

CCCCCc1ccc(Cl)cc1
inactive: Potency [1] | Potency [2] | outcome [3] | Potency [4] | Potency [5] | Potency [6] | Potency [7] | Potency [9] | Potency (Aromatase (Homo sapiens)) | Potency [10] | Potency [11] | Potency [12] | Potency [15] | Potency [18] | Potency [16] | Potency [13] | Potency [17] | Potency [14]

Cc1ccc(C(C)C)cc2c(C)ccc1-2
inactive: Potency [1] | Potency [2] | outcome [3] | Potency [4] | Potency [5] | Potency [6] | Potency [7] | Potency [8] | Potency [9] | Potency (Aromatase (Homo sapiens)) | Potency [10] | Potency [11] | Potency [12] | Potency [15] | Potency [18] | Potency [19] | Potency [13] | Potency [17] | Potency [14]

COC(C)=O
inactive: Potency [1] | Potency [2] | outcome [3] | Potency [4] | Potency [5] | Potency [6] | Potency [7] | Potency [8] | Potency [9] | Potency (Aromatase (Homo sapiens)) | Potency [10] | Potency [11] | Potency [12] | Potency [15] | Potency [19] | Potency [16] | Potency [13] | Potency [17] | Potency [14]

CCCCCCOC(=O)C(C)CC (configuration not stated)
inactive: Potency [1] | Potency [2] | outcome [3] | Potency [4] | Potency [5] | Potency [6] | Potency [7] | Potency [8] | Potency [9] | Potency (Aromatase (Homo sapiens)) | Potency [10] | Potency [11] | Potency [12] | Potency [15] | Potency [13] | Potency [17] | Potency [14]

CCCC1CCC(=O)CC1
inactive: Potency [1] | Potency [2] | outcome [3] | Potency [4] | Potency [5] | Potency [6] | Potency [7] | Potency [8] | Potency [9] | Potency (Aromatase (Homo sapiens)) | Potency [10] | Potency [11] | Potency [12] | Potency [15] | Potency [18] | Potency [16] | Potency [13] | Potency [17] | Potency [14]

CC(C)(C)CC(C)(C)c1ccc(Nc2ccc(C(C)(C)CC(C)(C)C)cc2)cc1
inactive: activity change, negative = cytotoxic [1] 10.6% [at 8.44 µM] | activity, negative = inhibition [2] 9.26% [at 8.44 µM] | activation [3] 1.29% [at 8.08 µM] | activity, negative = inhibition [4] -8.94% [at 6.71 µM] | activity, negative = cytotoxicity [5] -17.2% [at 6.72 µM] | activation [6] -3.98% [at 6.71 µM] | activation [7] -8.83% [at 8.47 µM] | activity change, negative = inhibition [8] 1.65% [at 8.47 µM] | activity change, negative = cytotoxicity [9] 8.25% [at 8.47 µM] | activity, negative = inhibition (Aromatase (Homo sapiens)) -0.995% [at 8.47 µM] | activity change, negative = cytotoxicity [10] 3.33% [at 8.47 µM] | activation [11] -2.79% [at 8.47 µM] | viability change, negative = cytotoxic [12] -11.3% [at 8.47 µM] | activation [15] 0.247% [at 7.08 µM] | activation [16] -4.99% [at 8.36 µM] | viability change, negative = cytotoxic [13] 7.42% [at 8.36 µM] | activation [14] 0.375% [at 5.95 µM]

C=Cc1cccc(C)c1
inactive: Potency [1] | Potency [2] | outcome [3] | Potency [4] | Potency [5] | Potency [6] | Potency [7] | Potency [8] | Potency [9] | Potency (Aromatase (Homo sapiens)) | Potency [10] | Potency [11] | Potency [12] | Potency [15] | Potency [13] | Potency [14]

O=C(O)c1cccc(C(F)(F)F)c1
inactive: Potency [1] | Potency [2] | outcome [3] | Potency [4] | Potency [5] | Potency [6] | Potency [7] | Potency [8] | Potency [9] | Potency (Aromatase (Homo sapiens)) | Potency [10] | Potency [11] | Potency [12] | Potency [15] | Potency [18] | Potency [19] | Potency [16] | Potency [13] | Potency [17] | Potency [14]

CC[N+](CC)(CC)CCOC(=O)C(C1CCCC1)C1CCCC1
inactive: Potency [1] | Potency [2] | outcome [3] | Potency [4] | Potency [5] | Potency [6] | Potency [7] | Potency [8] | Potency [9] | Potency (Aromatase (Homo sapiens)) | Potency [10] | Potency [11] | Potency [12] | Potency [15] | Potency [13] | Potency [17] | Potency [14]

ClCCl
inactive: Potency [1] | Potency [2] | outcome [3] | Potency [4] | Potency [5] | Potency [6] | Potency [7] | Potency [8] | Potency [9] | Potency (Aromatase (Homo sapiens)) | Potency [10] | Potency [11] | Potency [19] | Potency [16] | Potency [13] | Potency [17] | Potency [14]

COC(=O)c1ccccc1C
inactive: Potency [1] | Potency [2] | outcome [3] | Potency [4] | Potency [5] | Potency [6] | Potency [7] | Potency [8] | Potency [9] | Potency (Aromatase (Homo sapiens)) | Potency [10] | Potency [11] | Potency [12] | Potency [18] | Potency [16] | Potency [13] | Potency [17] | Potency [14]

CCCCOC(=O)CO
inactive: Potency [1] | Potency [2] | outcome [3] | Potency [4] | Potency [5] | Potency [6] | Potency [7] | Potency [8] | Potency [9] | Potency (Aromatase (Homo sapiens)) | Potency [10] | Potency [11] | Potency [12] | Potency [18] | Potency [19] | Potency [16] | Potency [13] | Potency [14]
